# From PubChem BioAssay (NCATS)
# Results filed as inconclusive are left out. Active and inactive are the calls of the source. The call rests on the fitted dose curve; in most records, active means well fitted inhibition curve with a large enough effect; inconclusive means small, poorly fitted or top-dose-only effect; inactive means flat fitted curve, though single readings scatter.
# Tested on: Zika virus NS2B-NS3 protease
# Test: Primary screen GU AMC qHTS for Zika virus inhibitors (AID 1347154); further: nearly all actives have a fitted effect of over 70% in size;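 on activity change, negative = inhibition: 0% = no-inhibitor control and -100% = no-enzyme control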
# Settings: Zika NS2B-NS3 unlinked protease, AMC fluorogenic substrate; series mostly up to 54.1 µM; activity change, negative = inhibition: at the top concentration
# How it was run: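 Unlinked Zika NS2B hydrophilic domain/NS3 protease domain noncovalent complex (25 nM final) in 10 mM Tris-HCl pH 8.0, 0.01% Tween 20, with AMC peptide substrate. Fluorescence (ex 340, em 450 nm) change over 15 min, room temperature; percent inhibition fitted to 4-parameter Hill equation.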
# Potency means the concentration at half of the fitted maximal effect.
SMILES,Potency,"activity change, negative = inhibition"
c1ccc(-c2oc3ncnc(NC[C@@H]4CCCO4)c3c2-c2ccccc2)cc1,30.4 µM (active),–
CCCCn1c(=O)n(Cc2ccccc2F)c(=O)c2[nH]c(Cc3ccc(NC(C)=O)cc3)nc21,–,-2.05% (inactive)
O=C(CO)N1CCC(c2[nH]nc(-c3ccc(Cl)cc3)c2-c2ccncn2)CC1,–,-10.1% (inactive)
CN(C)CCCNC(=O)c1ccc(-c2cc(O)c3ncccc3c2)cc1,–,3.52% (inactive)
COc1nc(C)cnc1NS(=O)(=O)c1cccnc1-c1ccc(-c2nnco2)cc1,–,-1.53% (inactive)
CC(C)CNc1ccnc(NCc2csc(-c3ccccc3)n2)n1,–,-3.24% (inactive)
O=C(CC12CC3CC(CC(C3)C1)C2)Nc1cccc2nc(NCCNCCO)ccc12,–,14.6% (inactive)
COc1nccc(-c2c(-c3ccc(F)cc3)ncn2C2CCC(O)CC2)n1 (stereo unspecified),inactive,–
CN1CCc2c(n(Cc3ccc(C(=O)NO)cc3)c3ccccc23)C1,–,-9.26% (inactive)
O=C(CCCN1CCN(c2ccc(F)cc2)CC1)NC1c2ccccc2CSc2ccccc21 (stereo unspecified),–,10.8% (inactive)
Cn1c(=O)c(-c2c(Cl)cccc2Cl)cc2cnc(Nc3cccc(C(=O)O)c3)nc21,–,1.77% (inactive)
Fc1ccc(CNc2ncnc3ccc(F)cc23)cc1,–,1.54% (inactive)
Clc1ccc(C2(c3ccc(-c4cn[nH]c4)cc3)CCNCC2)cc1,–,15.8% (inactive)
CCc1cccc(CC)c1NC(=O)N1Cc2[nH]nc(NC(=O)c3ccc(N4CCN(C)CC4)cc3)c2C1,–,-1.27% (inactive)
NS(=O)(=O)c1ccc(Nc2nc(OCC3CCCCC3)c3[nH]cnc3n2)cc1,–,-22.2% (inactive)
Nc1ccc(-c2ccc3ncc4ccc(=O)n(-c5cccc(C(F)(F)F)c5)c4c3c2)cn1,–,-0.713% (inactive)
